Structures are written as SMILES. Screen size: about 39,000 compounds; about 3,300 (8.5%) were called active. This is one part of a sample in which actives are shown more often than they occur.

This assay relates to HepG2. Nature of the assay: cytotoxicity call (relative viability < 0.9). To be noted: 10 µM.
In the case of `COC(=O)c1c(CC[C@@H](CO)NC(=O)NCCn2cc(C3(O)CCCC3)nn2)oc(C(C)=O)c1C(=O)OC`, the cytotoxicity call is “inactive”. Regarding `O=C(C[C@@H]1CC[C@H]2[C@@H](COC[C@@H](O)CN2C(=O)Nc2ccc(Cl)c(Cl)c2)O1)NCc1ccncc1`, the cytotoxicity call is “inactive”.

Turning to `C[C@H](CO)N1C[C@H](C)[C@@H](CN(C)S(C)(=O)=O)Oc2ccc(NS(=O)(=O)c3ccc(Cl)cc3)cc2CC1=O`, the cytotoxicity call is “inactive”.

As for `C[C@H](CO)N1C[C@H](C)[C@H](CN(C)Cc2ccc(Oc3ccccc3)cc2)OCc2ccccc2-c2ccccc2C1=O`, the cytotoxicity call was “inactive”. Next, `CCOC(=O)[C@@](C)(N)Cc1ccc(O)c(O)c1`: “inactive”.

As to `Cc1noc(C)c1NC(=O)Nc1ccc2c(c1)CC(=O)N([C@@H](C)CO)C[C@@H](C)[C@H](CN(C)Cc1ccc(C(F)(F)F)cc1)O2`, the cytotoxicity call is “inactive”. On to `COc1ccc(S(=O)(=O)N(C)C[C@@H]2Oc3ncc(-c4cccc(OC)c4)cc3C(=O)N([C@H](C)CO)C[C@@H]2C)cc1`, for which the cytotoxicity call was “inactive”.

Regarding `COc1ccc(CN(C)C[C@H]2OCCCC[C@H](C)Oc3ccc(NC(=O)Nc4ccc(F)cc4)cc3C(=O)N([C@@H](C)CO)C[C@H]2C)cc1`, the cytotoxicity call was “active”. As for `COc1ccc(S(=O)(=O)Nc2cccc3c2O[C@@H](CN(C)Cc2ccc(Cl)c(Cl)c2)[C@H](C)CN([C@@H](C)CO)C3=O)cc1`, the cytotoxicity call was “inactive”.

Consider `Cn1c(=O)n2n(c1=O)[C@H](C1CC1)C=C1CN3[C@@H]([C@H](Cc4ccccc4)OC(=O)[C@@H]3Cc3ccc(N=[N+]=[N-])cc3)[C@@H]12`, for which the cytotoxicity call was “inactive”.

Regarding `Cc1ccc(S(=O)(=O)N(C)C[C@H]2Oc3c(NC(=O)c4ccncc4)cccc3C(=O)N([C@H](C)CO)C[C@@H]2C)cc1`, the cytotoxicity call was “inactive”. Next, `C[C@@H]1CN([C@@H](C)CO)C(=O)c2cc(NC(=O)Cc3ccccc3)ccc2O[C@@H](C)CCCCO[C@@H]1CN(C)C(=O)CCC(F)(F)F`: “inactive”; `COc1ccccc1C#Cc1cnc2c(c1)C(=O)N([C@@H](C)CO)C[C@H](C)[C@H](CN(C)S(=O)(=O)c1cn(C)cn1)O2`: “inactive”. The same measure for `C[C@H](CO)N1C[C@H](C)[C@@H](CN(C)C(=O)Cc2ccccc2)OCCCC[C@H](C)Oc2ccc(NS(=O)(=O)c3ccc(F)cc3)cc2C1=O`: “inactive”; for `COc1ccc(CN(C)C[C@H]2OCCCC[C@@H](C)Oc3ccc(NC(=O)Nc4ccc5c(c4)OCO5)cc3C(=O)N([C@H](C)CO)C[C@@H]2C)cc1`: “inactive”; for `COc1cc(/C=C/C(=O)N(C)CCN(C)C(=O)/C=C/c2cc(OC)c(OC)c(OC)c2)cc(OC)c1OC`: “inactive”. Next, `C[C@@H]1CN([C@H](C)CO)C(=O)c2cc(NC(=O)NC3CCCCC3)ccc2O[C@H]1CN(C)Cc1ccc(C(F)(F)F)cc1`: “inactive”. As to `C[C@H](CO)N1C[C@H](C)[C@@H](CN(C)Cc2ccc(Cl)c(Cl)c2)Oc2ccc(NS(=O)(=O)c3ccccc3)cc2C1=O`, the cytotoxicity call was “inactive”.

For `Cc1ccc(S(=O)(=O)Nc2ccc3c(c2)C(=O)N([C@H](C)CO)C[C@@H](C)[C@@H](CN(C)Cc2ccc4c(c2)OCO4)OCCCC[C@@H](C)O3)cc1`, the cytotoxicity call is “active”.

Take `COc1cccc(NC(=O)N(C)C[C@@H]2Oc3cc(C#CC4(O)CCCC4)ccc3S(=O)(=O)N([C@@H](C)CO)C[C@H]2C)c1`: the cytotoxicity call was “inactive”. Take `C[C@@H]1CN([C@@H](C)CO)C(=O)c2cc(NC(=O)Nc3ccc(C(F)(F)F)cc3)ccc2O[C@@H](C)CCCCO[C@@H]1CN(C)S(=O)(=O)c1ccc(F)cc1`: the cytotoxicity call was “inactive”. Take `Nc1ccc(-c2ccco2)cc1`: the cytotoxicity call was “inactive”. With `Cc1noc(C)c1NC(=O)Nc1ccc2c(c1)C(=O)N([C@H](C)CO)C[C@H](C)[C@H](CN(C)S(C)(=O)=O)O2`, the cytotoxicity call is “inactive”. For the compound `COCCNC(=O)C[C@H]1CC[C@H]2[C@@H](COC[C@H](O)CN2C(=O)Nc2ccccc2OC)O1`, the cytotoxicity call is “inactive”. Next, `C[C@@H]1CCCCO[C@@H](CN(C)C(=O)Nc2cccc3ccccc23)[C@H](C)CN([C@H](C)CO)C(=O)c2cc(NC(=O)NC3CCCCC3)ccc2O1`: “inactive”.

In the case of `CC(C)NC(=O)Nc1ccc2c(c1)CC(=O)N([C@@H](C)CO)C[C@@H](C)[C@H](CN(C)S(=O)(=O)c1cn(C)cn1)O2`, the cytotoxicity call was “inactive”.

Consider `C[C@@H]1CCCCO[C@@H](CN(C)Cc2ccc(C(=O)Nc3ccccc3N)cc2)[C@@H](C)CN([C@H](C)CO)C(=O)c2cc(NC(=O)NC3CCCCC3)ccc2O1`, for which the cytotoxicity call was “inactive”. As for `COc1ccc(S(=O)(=O)Nc2ccc3c(c2)C(=O)N([C@H](C)CO)C[C@H](C)[C@@H](CN(C)Cc2ccc(Oc4ccccc4)cc2)O3)cc1`, the cytotoxicity call was “active”. For the compound `O=C1CN(S(=O)(=O)Cc2ccccc2)C[C@H]2[C@@H](c3ccc(C#Cc4cccc(F)c4)cc3)[C@H](CO)N12`, the cytotoxicity call was “active”. The same measure for `C[C@H](CO)N1C[C@H](C)[C@@H](CN(C)C(=O)Nc2ccc(C(F)(F)F)cc2)Oc2c(NC(=O)Nc3cccc4ccccc34)cccc2C1=O`: “active”; for `C[C@H]1CN([C@@H](C)CO)S(=O)(=O)c2ccc(C#Cc3ccncc3)cc2O[C@@H]1CN(C)C(=O)C1CCCCC1`: “active”. Turning to `CC[C@H](C)n1ncn(-c2ccc(N3CCN(c4ccc(OC[C@H]5CO[C@](Cn6cncn6)(c6ccc(Cl)cc6Cl)O5)cc4)CC3)cc2)c1=O`, the cytotoxicity call is “inactive”. The same measure for `C[C@H](CO)N1C[C@H](C)[C@@H](CN(C)S(=O)(=O)c2ccc(Cl)cc2)OCCCC[C@H](C)Oc2ccc(NS(=O)(=O)c3ccc(F)cc3)cc2C1=O`: “inactive”; for `C[C@@H]1CN([C@@H](C)CO)C(=O)Cc2cc(NC(=O)CCN3CCOCC3)ccc2O[C@H]1CN(C)Cc1ccncc1`: “inactive”; for `COc1cccc2c1C(=O)c1c(O)c3c(c(O)c1C2=O)CC(O)(C(=O)CO)CC3OC1CC(N)C(O)C(C)O1.Cl` (configuration not stated): “active”. Consider `C[C@H](CO)N1C[C@H](C)[C@@H](CN(C)C(=O)Nc2cc(F)ccc2F)Oc2cc(/C=C/c3ccccc3)ccc2S1(=O)=O`, for which the cytotoxicity call is “inactive”. Next, `C[C@H](CO)N1C[C@H](C)[C@@H](CN(C)C(=O)c2cnccn2)Oc2ncc(-c3cccc(C#N)c3)cc2C1=O`: “inactive”.

The values are drawn from the antibiotic and cytotoxicity screens of Wong et al. (2023).
